This is an account of results in ChEMBL document CHEMBL3433997, “St. Jude Leishmania screening dataset” (2016).

What all share (assay type): functional
Assay [1] concerns the target Solute carrier family 2, facilitated glucose transporter member 1 (Homo sapiens) (UniProt P11166). The assay can be described thus: ST_JUDE_LEISH: Cytotoxicity at 2uM final concentration against transgenic Leishmania Mexicana promastigotes LmGLUT1 that are glucose transport deficient and complemented with the human glucose transporter GLUT1. Activity is measured by DNA content using SYBR green in vitro.

The target of assay [2] is Hexose transporter 1 (Plasmodium falciparum) (UniProt O97467). Kind of assay: ST_JUDE_LEISH: Cytotoxicity at 2uM final concentration against transgenic Leishmania Mexicana promastigotes LmPfHT that are glucose transport deficient and complemented with the Plasmodium falciparum hexose transporter. Activity is measured by DNA content using SYBR green in vitro.
Assay [3] addresses Glucose transporter (Leishmania mexicana) (UniProt O61059). The assay can be described thus: ST_JUDE_LEISH: Cytotoxicity at 2uM final concentration against transgenic Leishmania Mexicana promastigotes LmGT2 that are glucose transport deficient and complemented with the L. Mexicana glucose transporter 2. Activity is measured by DNA content using SYBR green in vitro.

Sequence of Solute carrier family 2, facilitated glucose transporter member 1 (Homo sapiens) (P11166 whole entry): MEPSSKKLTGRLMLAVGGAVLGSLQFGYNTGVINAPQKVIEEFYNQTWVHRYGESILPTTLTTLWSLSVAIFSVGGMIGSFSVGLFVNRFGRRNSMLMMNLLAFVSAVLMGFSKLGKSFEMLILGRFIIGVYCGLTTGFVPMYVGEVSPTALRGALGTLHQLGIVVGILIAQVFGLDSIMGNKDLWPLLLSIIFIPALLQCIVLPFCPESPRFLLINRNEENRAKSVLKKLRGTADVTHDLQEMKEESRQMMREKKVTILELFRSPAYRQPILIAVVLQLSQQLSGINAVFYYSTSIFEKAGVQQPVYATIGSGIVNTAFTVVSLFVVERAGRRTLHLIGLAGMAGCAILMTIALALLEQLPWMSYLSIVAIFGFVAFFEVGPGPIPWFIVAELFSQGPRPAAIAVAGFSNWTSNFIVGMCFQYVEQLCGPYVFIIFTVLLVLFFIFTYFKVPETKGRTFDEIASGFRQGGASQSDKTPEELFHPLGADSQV

By inhibition is commonly meant the relative decrease from the control value, in per cent. With `Cc1ccc(CON2C(=N)N=C(N)NC2(C)C)cc1C`, the results for the inhibition in assay [1], in assay [2] and in assay [3] were 4.78%, 3.55% and 3.93%, respectively.

As to `Cc1cccc(-c2ccc(NC(=O)Nc3ccc4nccc(N5CCN(C)CC5)c4c3)cc2C)n1`, the figures for the inhibition in assay [1], in assay [2] and in assay [3] were 8.09%, 5.32% and 3.13%, respectively.

With `Cc1cc(C)c(NC(=O)NC2CCN(CCCCCNC(=O)/C=C/c3ccc(Cl)c(Cl)c3)CC2)c(C)c1`, the inhibition in assay [1] worked out at 4.35%; in assay [2], 2.53%; in assay [3] it was 3.81%.

Turning to `COc1ccccc1/C=C/C(=O)NC1CCC(CCN2CCc3ccc(-c4cc(C)no4)cc3CC2)CC1` (centres undefined), the inhibition in assay [1] came out at 3.11%; in assay [2], 1.2%; in assay [3], 9.56%.

For `Cc1ccc2nc(C)n(C3CCN(C(=O)Cc4ccccc4C)CC3)c2c1`, the inhibition was found to be 5.4% in assay [1], 8.18% in assay [2] and 4.9% in assay [3].

For `CC(C)c1ccc(NC(=O)c2cccc(CN3CCCN(Cc4cccc(C#N)c4)CC3)c2)cc1`, the inhibition in assay [1] came out at 6.55%; in assay [2], 6.93%; in assay [3] it was 3.39%.

For the compound `O=C(NC1CC1)c1ccc(N2CCCCN2CCc2ccccc2)c(C(F)(F)F)c1`, the results for the inhibition in assay [1], in assay [2] and in assay [3] were 10.5%, 19.8% and 5.87%, respectively.

Regarding `CC(=O)Nc1cc(C(=O)Nc2cccc(-c3cccc(-c4nc5cccc(C)c5[nH]4)c3)c2)ccc1C`, the inhibition stood at 2.89% in assay [1], 2.86% in assay [2] and 1.31% in assay [3].

In the case of `COc1ccc(-c2cc3ncnc(N4CCN(CCN5CCCC5)CC4)c3s2)cc1`, the inhibition in assay [1] was 2.34%; in assay [2] it was 0.99%; in assay [3] it was 0.9%.

With `CCCCN(Cc1cc(Cl)c(OC)c(OC)c1)c1ccc(C(O)(C(F)(F)F)C(F)(F)F)cc1`, the inhibition in assay [1] was 1.29%; in assay [2], 4.14%; in assay [3], -0.33%.

On to `COc1ccc(C(=O)N[C@@H](CC(C)C)C(=O)N[C@H](/C=N/NC(=O)c2ccccc2)CCc2ccccc2)cc1OCCN1CCOCC1`, for which the inhibition was -0.43% in assay [1], 3.34% in assay [2] and 6.8% in assay [3].

For `CN(C)C(CNc1ncnc2cc(Cl)ccc12)Cc1ccccc1` (centres undefined), the values for the inhibition in assay [1], in assay [2] and in assay [3] were 4.67%, 3.87% and 3.65%, respectively.

Take `CCNc1cc(C(=O)N[C@@H](Cc2ccccc2)[C@H](O)CNC(C)CC(C)C)c(F)c(N2CCCCS2(=O)=O)c1` (some centres undefined): the inhibition is 2.89% in assay [1], 3.43% in assay [2] and 2.55% in assay [3].

On to `Nc1ccc(-c2ccc3ccnc(N)c3c2)cc1`, for which the results for the inhibition in assay [1], in assay [2] and in assay [3] were 0.24%, -0.79% and 1.39%, respectively.

For `CC(=O)Nc1ccc(CN2Cc3ccc(NC(=O)Nc4ccc(Oc5ccccc5)cc4)cc3C2)s1`, the inhibition was 1.61% in assay [1], -0.21% in assay [2] and 1.94% in assay [3].

Take `CCc1ccc(NC(=O)c2ccc(CN3CCCN(Cc4cccs4)CC3)cc2)cc1`: the inhibition in assay [1] was found to be 13.8%; in assay [2], 12.6%; in assay [3], 14.9%.

Turning to `COc1cc(Cc2cnc(N)nc2N)ccc1OCc1ccc(F)c(F)c1`, the figures for the inhibition in assay [1], in assay [2] and in assay [3] were 3.03%, 5.38% and 4.59%, respectively.

For the compound `CC(Cc1ccc(NS(=O)(=O)c2ccc(CC(C)NCCc3cccc(Cl)c3)cc2)cc1)NCCc1cccc(Cl)c1` (centres undefined), the inhibition in assay [1] came to 0.89%; in assay [2], 9.69%; in assay [3], 7.25%.

In the case of `O=C(Nc1ccc(-c2nc3ccccc3[nH]2)cc1)c1ccc(Cl)s1`, the inhibition is 3.19% in assay [1], 2.35% in assay [2] and 1.71% in assay [3].

Take `COc1cc(C(=O)NC2CCN(Cc3ccccc3)CC2)ccc1-c1nc2cc(Cl)c(Cl)cc2[nH]1`: the inhibition in assay [1] was 0.11%; in assay [2] it was 1.66%; in assay [3] it was 0.13%.

In the case of `Cc1cnc(Nc2cccc(CCN3CCOCC3)c2)nc1NC(C)C`, the inhibition in assay [1] came out at 9.35%; in assay [2], 9.73%; in assay [3], 2.69%.

For `Cc1ccoc1C(=O)Nc1ccc(-c2cccc(-c3nc4cccc(C)c4[nH]3)c2)cc1`, the inhibition in assay [1] came to 2.21%; in assay [2] it was 2.54%; in assay [3] it was 1.34%.

As for `Cc1cc(N[C@@H](CC(C)C)C(=O)NCCOc2ccccc2)nc(NCCc2ccccc2)n1`, the inhibition worked out at 1.89% in assay [1], 0.4% in assay [2] and 2.69% in assay [3].

In the case of `CCCc1cc(OC)c(CC2c3cccc(O)c3CCN2C)cc1OC` (centres undefined), the values for the inhibition in assay [1], in assay [2] and in assay [3] were 0.68%, 0.4% and -0.12%, respectively.

For `Cc1nnc2c(N(C(=O)NCCc3ccccc3)C(=O)NCCc3ccccc3)cc3cc(Cl)ccc3n12`, the inhibition in assay [1] was 11.2%; in assay [2], 10.1%; in assay [3] it was 8.99%.

For the compound `Cc1cc(N[C@@H](Cc2ccccc2)C(=O)NCc2cccc(F)c2)nc(NCCc2cccs2)n1`, the results for the inhibition in assay [1], in assay [2] and in assay [3] were 2.6%, 2.99% and 2.23%, respectively.

Regarding `Cc1cnc2cc3c(cc2c1N1CCN(C)CC1)NCC3`, the inhibition was -0.55% in assay [1], -0.98% in assay [2] and -1.24% in assay [3].

Take `Nc1nc(N)c2c(Oc3cccc4ccccc34)cccc2n1`: the inhibition in assay [1] is 4.57%; in assay [2], 2.3%; in assay [3] it was 3.17%.

Regarding `COc1cccc(-c2cc(C(=O)Nc3ccc4[nH]c(-c5ccccc5)nc4c3)[nH]n2)c1`, the inhibition is 4.77% in assay [1], 3.14% in assay [2] and 1.09% in assay [3].

Regarding `Cc1csc(NC(=O)c2cn(-c3ccccc3)nc2-c2cccs2)n1`, the inhibition was determined as 6.04% in assay [1], 4.44% in assay [2] and 0.74% in assay [3].

Take `O=C(NCC1CCC(CNCCc2ccccc2)CC1)Nc1ccc(Cl)c(Cl)c1` (centres undefined): the values for the inhibition in assay [1], in assay [2] and in assay [3] were -0.7%, -1.96% and -2.11%, respectively.

For the compound `O=C(C1CCCC1)N1CCOC(CCN2CCC(c3ccccc3)CC2)(c2ccc(Cl)c(Cl)c2)C1` (centres undefined), the inhibition in assay [1] was 11.9%; in assay [2] it was 11.5%; in assay [3] it was 11.7%.

Take `O=C(Nc1ccc(OC2CCN(Cc3ccc(F)cc3)CC2)c(Cl)c1)c1ccco1`: the inhibition in assay [1] came to 1.06%; in assay [2], 1.1%; in assay [3] it was 3.28%.
